# Source: PubChem (Broad Institute)
# aSyn UTR act – Activators working through SNCA 5'UTR binding (MLPCN). AID 1814. alpha-synuclein 5'UTR reporter, activators screen. actives 7.1% (n = 300,000). activity score, % (tested at 7.5 µM), hits read low; in the data active = activity score below about -60%
# The depositor's hits bear a star. Not all results are given here.
SMILES,aSyn UTR act
O=c1c2c3c(sc2ncn1/N=C/c1ccc([N+](=O)[O-])o1)CCCC3,-89.4*
CCOc1ccc2c(c1)c(N=Nc1cccc(C(=O)O)c1)c(O)n2C,-179.4*
CCN(CC)C(=O)CSc1nc(N)c2c3c(sc2n1)CC(C)CC3 (stereo not given),-85.1*
N/C(=N\OC(=O)c1ccc(Cl)cc1[N+](=O)[O-])c1ccccn1,-165.1*
O=C1Nc2cc(C(=O)NCCCN3CCCC3)ccc2S/C1=C/c1ccccc1F,-106.0*
COC(=O)c1ccc(CSc2nc(N)cc(N)n2)cc1,-66.4*
Cc1sc(NC(=O)c2ccc(=O)n(C)n2)nc1-c1ccccc1,-95.3*
COc1ccc(C(=O)COC(=O)c2cccc(-n3cnnn3)c2)c(OC)c1,-103.9*
Cc1ccc(N2CN=c3s/c(=C\c4ccccn4)c(=O)n3C2)cc1,-63.1*
Cc1c(Cl)cccc1NC(=S)N=Nc1c(O)n(CN2CCOCC2)c2ccccc12,64.5
COc1ccccc1/C=N/NC(=Nc1ccc(C)cc1)c1nc2ccccc2s1,-99.1*
CCCNC(=O)C1CC(=O)N(c2ccc(OCc3ccc(F)cc3)cc2)C1 (stereo not given),-92.1*
N#C/C(=C\c1ccccn1)c1nc2ccccc2s1,-74.0*
COc1cc(C(=O)Oc2c(CN3CCOCC3)cc(Cl)c3cccnc23)cc(OC)c1OC,78.5
Cc1ccc(C(=O)CCC2CCCCC2=O)cc1 (stereo not given),-151.2*
C/C(CC(=O)Nc1ccc(F)cc1)=N\NC(=O)c1ccccn1,-63.5*
Cc1cccc(NC(=O)c2cc3cc([N+](=O)[O-])ccc3s2)n1,-85.0*
CC(C)(C)C(=O)OCc1nc(-c2ccc(Cl)cc2)cs1,-133.1*
Nc1nc(N)c2cc(Sc3ccc4ccccc4c3)ccc2n1,96.1
Cc1sc2ncn(/N=C/c3ccco3)c(=O)c2c1C,-67.2*
Cc1cc(N2CCOCC2)nc2ccc(NC(=O)CCC(=O)N3CCN(c4ccccc4F)CC3)cc12,-126.8*
O=c1cc(NS(=O)(=O)c2ccccc2)nc(SCc2ccccc2Cl)[nH]1,57.9
O=C(O)COn1c(-c2ccccc2)nc2ccc([N+](=O)[O-])cc21,-165.1*
O=C(NCC(=O)N1CCN(c2ccccc2O)CC1)c1cccs1,-62.9*
Brc1ccc(-c2ccc(/C=N/Nc3nc4ccccc4[nH]3)o2)cc1,-227.1*
SMILES,aSyn UTR act
O=C(Nc1ccccc1)c1csc(-c2ccccc2)n1,-170.2*
CCN(CC)C(=O)Oc1ccc2cc(Br)ccc2c1,-86.8*
CCOc1nc(C)ccc1-c1noc(-c2ccco2)n1,-79.0*
Cc1ccccc1-c1nc2ccccc2[nH]1,-134.2*
CC(C)c1ccc(NC(=S)NN2CCOCC2)cc1,-135.0*
Cc1ccc(/C=N/NC(=O)c2nn(C)cc2Cl)cc1,-107.8*
Cc1ccc(OCc2ccc(C(=O)Nc3nccs3)o2)cc1C,-110.2*
O=C(O)c1ccc(Cn2cnc3scc(-c4ccccc4)c3c2=O)cc1,-142.4*
c1csc(-c2nc(N3CCCCC3)no2)c1,-137.4*
Cc1cc(C)c2nc(NC(=O)c3ccc([N+](=O)[O-])o3)sc2c1,-144.1*
CC1CCN(S(=O)(=O)N2CCC(C(=O)NC3CCCC3)CC2)CC1,-96.8*
CCOC(=O)c1sc(NC(=S)NC(=O)c2ccccc2)nc1C,-216.3*
CCc1cc2c(=O)n(CC(C)C)cnc2s1,-100.7*
O=C(NC(=S)Nc1cccc2cccnc12)c1cccs1,-63.4*
Cc1ccc(C(=O)NCc2ccc3c(c2)CCO3)cc1C,-96.3*
O=C(c1ccccc1)c1ccc(-c2ccc(O)cc2)cc1,-251.1*
Cc1cn(-c2ccc(Br)cc2)[nH]c1=O,-78.6*
Cc1ccc(C)c(OCc2cc(C(=O)N3CCOCC3)no2)c1,-97.2*
c1ccc2[nH]c(SCc3cscn3)nc2c1,-104.3*
COc1cccc(/C=N/NC(=O)NC2CCCCC2)c1O,-96.6*
Fc1ccc(/C=N/Nc2ccccn2)cc1,-119.6*
CC(=O)COc1ccc2c(c1C)O/C(=C\c1ccco1)C2=O,-212.7*
O=[N+]([O-])c1ccc(O)c(C2=NNC(c3ccccc3F)C2)c1 (stereo not given),-122.4*
COc1cccc2sc(Nc3nc(-c4ccncc4)cs3)nc12,105.0
CC(=O)c1ccc(Sc2ccc(C(C)=O)cc2)cc1,-63.5*
SMILES,aSyn UTR act
CC(=O)Nc1cccc(C(=O)/C=C/c2ccc(/C=C/C(=O)c3cccc(NC(C)=O)c3)cc2)c1,-128.9*
COc1cccc(/C(C)=N/N=C(\C)c2cccc(OC)c2)c1,-275.4*
CN1CCN(Cc2cc(COCc3ccccc3)c3cccnc3c2O)CC1,99.4
COCCN=C1Sc2nc3ccc(C)cc3cc2CN1Cc1ccco1,-68.0*
Cn1c(-c2ccccc2)cc2c3no[n+]([O-])c3ccc21,-69.0*
CCNC(=O)c1cc2c(=O)n3cccc(C)c3nc2n(CCc2ccccc2)c1=N,-104.5*
Cc1cccn2c(=O)c(C=Nc3ccccc3)c(NCc3ccco3)nc12,-117.9*
CCOc1ccc(-c2nc(C)c(C(C)=O)n2O)cc1,-173.2*
c1csc(C2Nc3ccccc3-c3nc4ccccc4n32)c1 (stereo not given),-82.6*
